{"source": "PubChem BioAssay (EPA / NIEHS)", "note": "Where “and” joins values, the source holds several entries; their conditions need not be identical. Equal entries are not always repeated. The source holds several records for some structures; these can differ, active in one and inactive in another. Calls of active or inactive are those of the source. How the source made its calls: active means hit-call score of the fitted dose curve at least 0.9, where 1 is the maximum; inactive means score below 0.9.", "data": [{"read-out": "Pselectin, SELP (gene 6403)", "experiment": "BSK_4H_Pselectin: BioMAP Diversity Plus: 4H Assay for Pselectin Biomarker Activity (AID 2283026)", "details": "primary human endothelial cells (HUVEC); actives raise or lower the signal", "method": "BSK_4H is a cell-based, multiplexed-readout assay that uses umbilical vein endothelium, a human vascular primary cell, with measurements taken at 24 hours after chemical dosing in a 96-well plate.BSK_4H_Pselectin is an assay component measured in the BSK_4H assay. It measures P-Selectin antibody related to regulation of gene expression using ELISA technology.Data from the assay component BSK_4H_Pselectin was analyzed into 1 assay endpoint. This assay endpoint, BSK_4H_Pselectin, was analyzed with bidirectional fitting relative to DMSO as the negative control and baseline of activity. Using a type of binding reporter, gain or loss-of-signal activity can be used to understand changes in the signaling as they relate to the gene SELP. Furthermore, this assay endpoint can be referred to as a primary readout, because this assay has produced multiple assay endpoints where this one serves a signaling function. To generalize the intended target to other relatable targets, this assay endpoint is annotated to the cell adhesion molecules intended target family, where the subfamily is selectins.\nThe levels of cell surface (or secreted, indicated by the prefix \"s\") biomarker endpoints were measured by ELISA. Overt cytotoxicity to cells in confluent adherent cultures (all systems other than the BT system) was assessed by measuring total protein levels using sulforhodamine B (SRB) staining in parallel cultures at the time of biomarker measurements, indicated as SRB endpoints. For proliferation assays for adherent cell types, individual cell types are cultured at sub-confluence and relative cell numbers quantified by SRB staining at time points optimized for each system (48 h: 3C and CASM3C systems; 72 h: BT and HDF3CGF systems; 96 h: SAg system). SRB was performed by staining cells with 0.1% SRB after fixation with 10% TCA and reading wells at 560 nm.Viability and proliferation of PBMC (T cells) was quantified by Alamar Blue reduction for the SAg and BT systems. For PBMC viability (referred to as PBMC Cytotoxicity within the assay endpoint names), cells were plated (75,000/well in a 96-well plate) and then chemical samples added for 1 h before addition of activators, SEB and TSST-1 (20 ng/mL final concentration each). Cells were incubated for 90 h. Then, Alamar Blue (20 uL/well) (Invitrogen, Cat DAL1100) was added for 6 h, and the plates were read with a fluorescence microplate reader at 546/580 nm (excitation/emission). For PBMC proliferation, cells were plated and activated as above but incubated for only 16 h prior to addition of Alamar Blue. Plates were read after 6 h.", "values": [{"smiles": "O=C(O)C(F)(F)C(F)(F)C(F)(F)C(F)(F)C(F)(F)F", "outcome": "inactive"}, {"smiles": "CC1=C2C[C@H]3[C@@H](CC=C4C[C@@H](O)CC[C@@]43C)[C@@H]2CC[C@]12O[C@@H]1C[C@H](C)CN[C@H]1[C@H]2C", "outcome": "inactive"}, {"smiles": "O=C(O)C(F)(F)C(F)(F)C(F)(F)C(F)(F)C(F)(F)C(F)(F)C(F)(F)C(F)(F)F", "outcome": "inactive"}, {"smiles": "Oc1ccc(C(c2ccc(O)cc2)(C(F)(F)F)C(F)(F)F)cc1", "AC50": "15.7 µM (active)"}, {"smiles": "O=C(O)C(F)(F)C(F)(F)C(F)(F)C(F)(F)C(F)(F)C(F)(F)C(F)(F)C(F)(F)C(F)(F)F", "AC50": "50.1 µM (active) and 49.5 µM (active)", "outcome": "inactive"}, {"smiles": "Cc1ccccc1O", "outcome": "inactive"}, {"smiles": "CO/C=C(/C(=O)OC)c1ccccc1COc1cccc(C(F)(F)F)n1", "outcome": "inactive"}, {"smiles": "CC(C)(c1ccccc1)c1ccc(O)cc1", "AC50": "32.6 µM (active)"}, {"smiles": "ClC1=C(Cl)[C@]2(Cl)[C@@H]3[C@@H]4C[C@@H]([C@H]5O[C@@H]45)[C@@H]3[C@@]1(Cl)C2(Cl)Cl", "outcome": "inactive"}, {"smiles": "CCCN(CCC)N=O", "outcome": "inactive"}, {"smiles": "C[C@]12CCC(=O)C=C1CC[C@@H]1[C@@H]2CC[C@]2(C)C(=O)CC[C@@H]12", "outcome": "inactive"}, {"smiles": "CC(C)C(=O)OCC(C)(C)C(OC(=O)C(C)C)C(C)C", "note": "(stereo not given)", "outcome": "inactive"}, {"smiles": "Clc1ccc(Cl)cc1", "outcome": "inactive"}, {"smiles": "ClC(Cl)=C(c1ccc(Cl)cc1)c1ccc(Cl)cc1", "AC50": "31.3 µM (active)"}, {"smiles": "NS(=O)(=O)C(F)(F)C(F)(F)C(F)(F)C(F)(F)C(F)(F)C(F)(F)C(F)(F)C(F)(F)F", "AC50": "27.6 µM (active) and 43.9 µM (active) and 45.9 µM (active)"}, {"smiles": "CCCCCCCCCC[N+](C)(C)CCCCCCCCCC", "AC50": "1.99 µM (active)"}, {"smiles": "Nn1cnnc1", "outcome": "inactive"}, {"smiles": "Cc1ccccc1[N+](=O)[O-]", "outcome": "inactive"}, {"smiles": "CCC(C)(CC)c1cc(NC(=O)c2c(OC)cccc2OC)on1", "outcome": "inactive"}, {"smiles": "Cc1ccccc1CO[C@@H]1C[C@@]2(C(C)C)CC[C@]1(C)O2", "outcome": "inactive"}, {"smiles": "CCCCCCCCOC(=O)c1ccccc1C(=O)OCCCCCCCC", "outcome": "inactive"}, {"smiles": "O=S(=O)(O)C(F)(F)C(F)(F)C(F)(F)C(F)(F)C(F)(F)C(F)(F)F", "AC50": "17.2 µM (active)", "outcome": "inactive"}, {"smiles": "C=CC(=O)NCNC(=O)C=C", "outcome": "inactive"}, {"smiles": "CCC(=O)O[C@H]1CC[C@H]2[C@@H]3CCC4=CC(=O)CC[C@]4(C)[C@H]3CC[C@]12C", "AC50": "34 µM (active)"}, {"smiles": "O=S(=O)(O)C(F)(F)C(F)(F)C(F)(F)C(F)(F)F", "outcome": "inactive"}, {"smiles": "Cc1cc(O)ccc1Cl", "outcome": "inactive"}, {"smiles": "C1CC2OC2CC1C1CO1", "note": "(stereo not given)", "outcome": "inactive"}, {"smiles": "Oc1ccc(Cl)cc1Cl", "outcome": "inactive"}, {"smiles": "CC(C)(O)C(=O)Nc1ccc([N+](=O)[O-])c(C(F)(F)F)c1", "outcome": "inactive"}, {"smiles": "Cc1cc2c3c(c1)C(c1ccccc1)=N[C@@H](NC(=O)c1ccncc1)C(=O)N3CC2", "outcome": "inactive"}, {"smiles": "Cc1cc(-c2ccc(N)c(C)c2)ccc1N", "outcome": "inactive"}, {"smiles": "CC#Cc1cc(C)nc(Nc2ccccc2)n1", "outcome": "inactive"}, {"smiles": "Clc1ccc(C(Cl)(Cl)Cl)cc1", "outcome": "inactive"}, {"smiles": "Oc1c(Cl)c(Cl)c(Cl)c(Cl)c1Cl", "AC50": "8.49 µM (active) and 9.69 µM (active)"}, {"smiles": "CCC(C)(c1ccc(O)cc1)c1ccc(O)cc1", "AC50": "32.1 µM (active)"}, {"smiles": "CCCCCCOC(=O)c1ccccc1C(=O)OCCCCCC", "AC50": "29.3 µM (active)"}, {"smiles": "ClC1=C(Cl)[C@]2(Cl)[C@@H]3[C@@H](Cl)[C@H]4O[C@H]4[C@@H]3C1(Cl)C2(Cl)Cl", "outcome": "inactive"}, {"smiles": "CCNc1nc(NC(C)C)nc(SC)n1", "outcome": "inactive"}]}]}
